# Assay results from PubChem BioAssay AID651800 (The Scripps Research Institute Molecular Screening Center, 2012).
# The whole screen tested about 360,000 compounds, of which about 1,300 (0.36%) were called active. The sample as a whole holds a higher share of actives than the screen did. Unmarked numbers belong to inactive results. No stated cut-off is given here; in the data, active means inhibition above about 19%; inactive means the rest.
# System: T-cell receptor (TCR)
# Assay: inhibitors of human TCR-CD3 interaction, primary screen, biochemical, fluorescence, TAMRA-labeled TCR probe (AID 651800);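 further: recombinant mutant TCR 2C K166C tagged with TAMRA read by polarization; 0% = receptor in buffer alone and 100% = receptor with positive control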
# Conditions: at 9.4 µM, stronger effect = higher value
row,SMILES,inhibition
1,Cc1cc(N2CCN(C(=O)OC(C)(C)C)C[C@H]2C)ccc1N1CCN(Cc2ccccc2)[C@H](C)C1,-1.77%
2,CCc1ccc(C2=CC(=O)CC(C)(C)C2=O)cc1,-0.75%
3,COC(=O)c1ccc(CN2C(=O)[C@]3(OCCC=C[C@H]3C)c3c(Br)cccc32)cc1,-2.86%
4,CCOc1ccc(-n2c(SCC(=O)Nc3cc(C(=O)O)ccc3Cl)nc3ccccc3c2=O)cc1,-2.21%
5,COC(=O)C1=C(C)N(Cc2ccc(C(F)(F)F)cc2)C(=NCc2ccccc2)NC1c1ccccc1C(F)(F)F (stereo unspecified),-1.22%
6,COc1cccc2cc(C(N)=O)/c(=N\NC(=O)c3ccccc3)oc12,6.06%
7,COc1ccc(Br)cc1C(=O)NC(=S)Nc1cc(-c2nc3ccccc3[nH]2)ccc1C,55.2% (active)
8,Cc1cccc(C(=O)Nc2ccc(C(=O)/C=C/c3cccs3)cc2)c1,19.4% (active)
9,COc1cc2ccc(C(C)=O)c(O)c2cc1OC,-7.1%
10,COC(=O)[C@]12C[C@H](CC(=O)NCc3ccccc3)C(=O)N(CCC3=CCCCC3)C1=C[C@H](C(C)(C)C)O[C@@H]2C,-4.03%
11,O=C(NCC(O)c1nc2ccccc2[nH]1)c1ccc(Br)cc1 (stereo unspecified),4.63%
12,O=C(NNC(=S)Nc1ccc(Br)cc1Cl)c1ccco1,0.36%
13,COC(=O)C1=C(C)N(Cc2cccc(C(F)(F)F)c2)C(=NCc2ccccc2)NC1c1ccc(Cl)cc1 (stereo unspecified),7.39%
14,COc1ccc(C(=O)NCCSc2ccccc2C)cc1,-0.19%
15,CC(=O)Nc1ccc(NC(=O)[C@@H](NC(=O)c2cccc(C)c2)C(C)C)cc1,2.27%
16,CCCCOCC1CN(CCCC)S(=O)(=O)c2c(Oc3ccc(F)cc3)cccc2O1 (stereo unspecified),0.77%
17,CNC(=S)NNC(=O)c1oc2nc(-c3ccccc3)cc(-c3ccco3)c2c1N,59.3% (active)
18,C=CC[C@]12C[C@@]3(O[C@H](c4ccc(C(F)(F)F)cc4)N=C3C[C@H](c3ccc(OC)cc3)[C@H]1C)N(C1CCN(Cc3ccccc3)CC1)C2=O,3.26%
19,O=C(NCc1ccccc1)[C@@H]1CCCN1C(=O)[C@H]1CCCN1C(=O)c1cccc(Cl)c1,5.36%
20,COCCNC(=O)COc1ccc(N(C)S(=O)(=O)c2ccc3ccccc3c2)cc1,-0.41%
21,Cc1ccc(C(=O)NNC(=O)c2ccncc2)cc1S(=O)(=O)N1CCCCC1,-4.33%

row,SMILES,inhibition
1,COc1ccccc1C(=O)NNC(=O)c1ccc(NC(=O)c2ccccc2)cc1,37.3% (active)
2,Cn1c(=O)c(C(=O)Nc2ncccn2)c(O)c2ccccc21,3.65%
3,COc1ccc(/C(=N\O)c2nccc3cc(OC)c(OC)cc23)cc1OC,37.5% (active)
4,Cc1ccc2nc(-c3ccc(CN4CCC(n5cc(-c6ccccc6)[nH]c5=O)CC4)cc3)c(-c3ccccc3)nc2c1,5.23%
5,CCN(CC)c1ccc2cc(C(N)=O)/c(=N\NC(=O)c3ccncc3)oc2c1,30.5% (active)
6,Nc1ncnc2c1ncn2[C@@H]1O[C@H](C(=O)N[C@@H](CCc2ccccc2)C(=O)N2CCCN(Cc3cccs3)CC2)[C@@H](O)[C@H]1O,3.68%
7,COc1ccc(Cc2nnc(SCC(=O)c3cccc([N+](=O)[O-])c3)n2C)cc1,3.33%
8,Cc1c(CC(=O)N2CCN(C(=O)C3COc4ccccc4O3)CC2)c(=O)oc2c(O)c(O)ccc12 (stereo unspecified),82.2% (active)
9,CC12CCC(C(=O)N(NC(=O)c3ccccc3O)C1=O)C2(C)C (stereo unspecified),33.6% (active)
10,CCOC(=O)N1CCN(C(=O)C[C@H]2C[C@@]3(C(=O)OC)C(=C[C@H](C4CCCC4)O[C@@H]3C)N(Cc3ccccc3)C2=O)CC1,8.81%
11,Cc1nc(NC(=O)C(C)(C)C)sc1[N+](=O)[O-],-8.33%
12,CCCCCCCCN1C(=O)[C@@H](CC(=O)NCc2ccc(C)o2)C[C@@]2(C(=O)OC)C1=C[C@H](C(C)(C)C)O[C@@H]2C,1.15%
13,O=C(CN1CCN(c2ccc(O)cc2)CC1)NC1CCCc2ccccc21 (stereo unspecified),-3.37%
14,O=C(C(=O)N1CCC(CNS(=O)(=O)Cc2ccccc2)CC1)c1cc2ccccc2o1,-2.01%
15,CCCCCCCCN1C(=O)[C@@H](CC(=O)N2CCN(C(=O)OCC)CC2)C[C@@]2(C(=O)OC)C1=C[C@H](C1CCCC1)O[C@@H]2C,6.64%
16,CC(Sc1nnc2c(n1)C1CCC2(C)C1(C)C)C(=O)Nc1ccccc1 (stereo unspecified),1.84%
17,COc1cc(OC)cc(-c2c(-c3cccs3)c3cc(-c4ccc(OC)nc4)ccc3n2C)c1,-3.68%
18,Cc1ccc2nc(CN(C)C(=O)[C@@H](Cc3ccccc3)NC(=O)[C@H]3O[C@@H](n4ccc(=O)[nH]c4=O)[C@H](O)[C@@H]3O)[nH]c2c1,3.29%
19,Cc1nn(Cc2ccc(Cl)cc2)c(Cl)c1/C=N/NC(=O)CNc1ccccc1F,4.16%
20,CC[C@H](NC(=O)[C@H](Cc1ccccc1)NC(=O)[C@H]1O[C@@H](n2cnc3c(=O)[nH]c(N)nc32)[C@H](O)[C@@H]1O)c1ccccc1,1.67%
21,C[C@H](CO)N1C[C@H](C)[C@@H](CN(C)C(=O)Nc2ccccc2F)OCc2cn(nn2)CCCC1=O,4.97%

row,SMILES,inhibition
1,O=c1[nH]n(-c2ccc([N+](=O)[O-])cc2)c(=O)c2ccccc12,57% (active)
2,CN1CCN(/N=C/c2ccc(C#N)cc2)CC1,51.9% (active)
3,COCc1[nH]nc2c1C(c1ccccc1)N(c1ccccc1)C2=O (stereo unspecified),5.26%
4,O=C1C(Cc2ccc(O)cc2)NC(=S)N1Cc1ccccc1 (stereo unspecified),25.9% (active)
5,Nc1[nH]c(C(=O)c2ccc(Br)cc2)c(-c2ccc3c(c2)OCO3)c1C(=O)NCCc1c[nH]c2ccccc12,-5.65%
6,CCOC(=O)CNC(=O)N(C)[C@H]1C[C@H]2c3[nH]c4c(-c5ccc6c(c5)OCO6)cccc4c3CCN2C(=O)[C@H]1[C@H](C)O,-3.41%
7,COc1cccc(CC(=O)N2CCN(C(=O)C(=O)c3cccc(C(F)(F)F)c3)CC2)c1,0.68%
8,O=C(NCc1ccccc1)[C@H]1CCCN1C(=O)[C@H]1CCCN1C(=O)c1cc(F)cc(F)c1,1.6%
9,Cc1cc(OCCCC(=O)Nc2cc(S(=O)(=O)N3CCOCC3)ccc2N2CCOCC2)ccc1Cl,0.46%
10,CSc1ccc(/C=N/N2CCN(Cc3ccccc3Cl)CC2)cc1,-2.6%
11,Cc1ccc2nc(-c3ccc(NC(=O)CN(C)S(=O)(=O)c4ccccc4)cc3)sc2c1,8.35%
12,Cc1ccc(-c2nn(-c3ccccc3)cc2/C=C/C(=O)Nc2cccc(S(N)(=O)=O)c2)cc1,83.6% (active)
13,C[C@@H]1CN([C@H](C)CO)C(=O)CCCn2cc(nn2)CO[C@H]1CN(C)C(=O)Nc1ccc(N2CCCCC2)cc1,-4.6%
14,CC(=O)N/N=C(\C)c1ccc(Br)cc1Br,2.37%
15,COC(=O)Nc1nc2ccc(C(=O)C3CC3)cc2[nH]1,2.68%
16,COCCOC(=O)c1sc(=S)n(CCOC)c1N,38.1% (active)
17,COC(=O)[C@]1(Cc2ccccc2)NC=C(C(=O)c2ccccc2)[C@@H]1c1cccc(OC)c1,-0.52%
18,COc1cc(/C=C(/NC(=O)c2ccccc2)C(=O)Nc2cccc(O)c2)c([N+](=O)[O-])cc1OC,-4.87%
19,Nc1ncnc2c1ncn2C1OC(CO)CC1O (stereo unspecified),-7.35%
20,O=C(NC(=S)Nc1ccccc1C(=O)O)c1ccc(-c2ccc(Br)cc2)o1,4.88%
21,O=C(CCN1C(=O)c2ccccc2C1=O)NNC(=O)c1ccc(Cl)cc1Cl,-3.56%

row,SMILES,inhibition
1,O=S1(=O)c2c(cccc2N2CCCC2)O[C@H](COCc2ccccc2)CN1C1CC1,19.3% (active)
2,COc1ccccc1CCC(=O)NNC(=O)c1ccncc1,1.16%
3,CC(=O)C1=C(C)N(Cc2ccccc2)C(=S)NC1c1cccc(Br)c1 (stereo unspecified),-1.04%
4,O=C(NCc1ccccc1)[C@@H]1CCCN1C(=O)[C@@H](NS(=O)(=O)c1ccc(F)cc1F)C1CCCCC1,-7.08%
5,Nc1ccn([C@@H]2O[C@H](C(=O)N[C@H]3CCCCNC3=O)[C@@H](O)[C@H]2O)c(=O)n1,1.09%
6,Cc1ccc(S(=O)(=O)NCCC(=O)NNC(=O)C2COc3ccccc3O2)cc1 (stereo unspecified),-2.9%
7,O=C(O)Cn1cnc2c(NCc3ccccc3)ncnc21,-4.94%
8,O=C(NCc1ccccc1)[C@H]1CCCN1C(=O)[C@@H]1CCCN1C(=O)c1ccc(Cl)cc1Cl,5.28%
9,COC(=O)C1=C(C)N(Cc2ccccc2C(F)(F)F)C(=NCC2CC2)NC1c1cccc(Cl)c1 (stereo unspecified),5.09%
10,COC(=O)C1=C(C)N(Cc2ccccc2C(F)(F)F)C(=NCc2ccc(OC)cc2)NC1c1cccc(C(F)(F)F)c1 (stereo unspecified),6.08%
11,CCOCC(=O)NCc1ccc2c(c1)cc(C)n2C,28.4% (active)
12,COc1ccc(C(=O)NNc2cc(C)nc(NNC(=O)c3ccc(OC)cc3)n2)cc1,19.4% (active)
13,CC(NC(=S)Nc1ccc(S(N)(=O)=O)cc1)c1ccc2c(c1)OCO2 (stereo unspecified),-3.8%
14,Cc1[nH]nc2c1C(c1ccc(Br)cc1)NC2=O (stereo unspecified),-1.49%
15,Cc1cc2nc3c(=O)[nH]c(=O)nc-3n(C[C@H](O)[C@H](O)[C@H](O)CO)c2cc1C,19.9% (active)
16,O=C(Nc1ccccc1)c1ccccc1Br,-6.01%
17,OC(CCl)CCl,2.99%
18,COc1ccccc1C(=O)NNC(=O)CCN1C(=O)/C(=C\c2ccccc2)SC1=S,23.9% (active)
